From PubChem BioAssay (Tox21) come the findings set out here.

A short description of assay [1]: qHTS assay for identifying genotoxic compounds that show differential cytotoxicity against isogenic chicken DT40 cell lines with known DNA damage response pathways - wild type cell line (AID 743012). Also: nearly all actives have a fitted effect of over 60% in size. Also: potency is read from the fitted curve at half-maximal effect. Summed up: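 Quantitative HTS on parental DT40 cells: 40 h compound treatment at 37 C/5% CO2, with viability then determined by CellTiter-Glo luminescence. Values serve as the DNA repair-proficient reference for differential cytotoxicity.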
(qHTS replaces the single test concentration by a dilution series.)

A short description of assay [2]: qHTS assay for identifying genotoxic compounds that show differential cytotoxicity against isogenic chicken DT40 cell lines with known DNA damage response pathways - Rev3 mutant cell line (AID 743014). Also: nearly all actives have a fitted effect of over 55% in size. Also: potency is read from the fitted curve at half-maximal effect.
The nature of assay [3]: qHTS assay for identifying genotoxic compounds that show differential cytotoxicity against isogenic chicken DT40 cell lines with known DNA damage response pathways - Rad54/Ku70 mutant cell line (AID 743015). Also: nearly all actives have a fitted effect of over 60% in size. Also: potency is read from the fitted curve at half-maximal effect.
The nature of assay [4]: qHTS assay to identify small molecule antagonists of the androgen receptor (AR) signaling pathway - cell viability counter screen (AID 743033; also: nearly all actives have a fitted effect of over 45% in size; also: potency is read from the fitted curve at half-maximal effect).
Assay [5] in a line: qHTS assay to identify small molecule antagonists of the androgen receptor (AR) signaling pathway using the MDA cell line - cell viability counter screen (AID 743041; also: nearly all actives have a fitted effect of over 45% in size). A digest of the protocol: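 Same-well cytotoxicity was assessed by CellTiter-Fluor in MDA-kb2 AR-luc cells after 16 h of compound treatment under R1881 agonism.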
The target in assay [6] is Estrogen receptor (Homo sapiens) (UniProt P03372). The experiment in a line: qHTS assay to identify small molecule antagonists of the estrogen receptor alpha (ER-alpha) signaling pathway (AID 743069; active = well fitted curve in the direction sought with a large enough effect in the signal ratio in the repeat runs, not every such curve was filed as active; inconclusive = weak or mixed curves, or effect the other way; inactive = no such curve, though single readings can be large or run the other way; the % refers to the signal ratio; also: potency is read from the fitted curve at half-maximal effect). Summed up:
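Reporter cells (ER-alpha-bla, HEK293 background) are conditioned overnight in stripped-serum medium (2% charcoal-stripped FBS). Compound and 17beta-estradiol exposure runs 18 hr at 37C, 5% CO2.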

A short description of assay [7]: qHTS assay to identify small molecule antagonists of the estrogen receptor alpha (ER-alpha) signaling pathway - cell viability counter screen (AID 743074; calls by dose curve;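 also: HEK293 cells carrying ER-alpha-UAS-bla reporter stimulated with 17beta-estradiol; nearly all actives have a fitted effect of over 45% in size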).
Assay [8] addresses Estrogen receptor (Homo sapiens) (UniProt P03372). The assay is described as follows: qHTS assay to identify small molecule agonists of the estrogen receptor alpha (ER-alpha) signaling pathway (AID 743075; calls by dose curve;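 also: HEK293 GripTite cells with ER-alpha and UAS-driven beta-lactamase reporter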; also: potency is read from the fitted curve at half-maximal effect).
For assay [9] the target is unchanged. The assay is described as follows: qHTS assay to identify small molecule agonists of the estrogen receptor alpha (ER-alpha) signaling pathway using the BG1 cell line (AID 743079). Also: nearly all actives have a fitted effect of over 20% in size. Also: potency is read from the fitted curve at half-maximal effect.
Assay [10] in a line: qHTS assay to identify small molecule antagonists of the estrogen receptor alpha (ER-alpha) signaling pathway using the BG1 cell line (AID 743080; calls by dose curve;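 also: BG1 cells stimulated with 17beta-estradiol alongside compound; nearly all actives have a fitted effect of over 25% in size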; also: potency is read from the fitted curve at half-maximal effect). Summed up: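 Luciferase inhibition measured with ONE-Glo after 30 min at RT in BG1Luc4E2 cells given test compounds and 17beta-estradiol for 21.5 h at 37 C; CellTiter-Fluor viability read in the same wells beforehand.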
The nature of assay [11]: qHTS assay to identify small molecule antagonists of the estrogen receptor alpha (ER-alpha) signaling pathway using the BG1 cell line - cell viability counter screen (AID 743081).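 Also: compound given together with 17beta-estradiol as the ER stimulus; series mostly up to about 70 µM; nearly all actives have a fitted effect of over 45% in size.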
In another assay the target is Aromatase (Homo sapiens) (UniProt P11511). The assay is described as follows: qHTS assay to identify aromatase inhibitors (AID 743083). Also: nearly all actives have a fitted effect of over 55% in size. Also: potency is read from the fitted curve at half-maximal effect.
Assay [12] is described as follows: qHTS assay to identify small molecule antagonists of the glucocorticoid receptor (GR) signaling pathway - cell viability counter screen (AID 720693). Also: nearly all actives have a fitted effect of over 55% in size.
The target of assay [13] is Androgen receptor (Homo sapiens) (UniProt P10275). The experiment in a line: qHTS assay to identify small molecule antagonists of the androgen receptor (AR) signaling pathway (AID 743035; active = well fitted inhibition curve with a large enough effect in the signal ratio in the repeat runs, not every such curve was filed as active; inconclusive = weak or mixed curves, or effect the other way; inactive = no such curve, though single readings can be large or run the other way; the % refers to the signal ratio; also: potency is read from the fitted curve at half-maximal effect). Summed up:
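Cell line: GeneBLAzer AR-UAS-bla GripTite (HEK293). Stimulus: R1881 added after compound. Exposure: 16 h, 37C, 5% CO2. Readout: LiveBLAzer B/G FRET fluorescence after 2 h at room temperature.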

Assay [14] shares this target. The experiment in a line: qHTS assay to identify small molecule agonists of the androgen receptor (AR) signaling pathway using the MDA cell line (AID 743040; also: nearly all actives have a fitted effect of over 20% in size). Summed up:
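Human breast carcinoma MDA-kb2 reporter cells (MMTV-luc, AR/GR elements) were treated for 16 h at 37C in 0% CO2 following a 5 h settling period. Signal was quantified by ONE-Glo luminescence.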

Assay [15] has the same target. The experiment in a line: qHTS assay to identify small molecule antagonists of the androgen receptor (AR) signaling pathway using the MDA cell line (AID 743042; also: nearly all actives have a fitted effect of over 55% in size; also: potency is read from the fitted curve at half-maximal effect). Summed up: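 MDA-kb2 breast carcinoma cells carrying MMTV-luciferase (AR/GR responsive) were co-treated with compounds and the agonist R1881 for 16 h at 37C. Inhibition read as ONE-Glo luminescence; CellTiter-Fluor fluorescence measured in parallel for cytotoxicity.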

The nature of assay [16]: qHTS assay to identify small molecule antagonists of the thyroid receptor (TR) signaling pathway - cell viability counter screen (AID 743064). Also: nearly all actives have a fitted effect of over 50% in size. A digest of the protocol:
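Rat GH3 pituitary tumor cells stably expressing two TR response elements driving luciferase were plated, rested 4 h, then dosed with library compounds and T3 (1 nM final). After 23.5 h at 37 °C, CellTiter-Fluor was added for 30 min and fluorescence recorded.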

Assay [17] in a line: qHTS assay to identify small molecule antagonists of the thyroid receptor (TR) signaling pathway (AID 743065). Also: nearly all actives have a fitted effect of over 55% in size. Also: potency is read from the fitted curve at half-maximal effect. Summed up: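 GH3.TRE-Luc rat pituitary cells (two TREs driving luciferase) were dosed with compound, then stimulated with 1 nM T3 (final) for 23.5 h at 37 C. ONE-Glo luminescence was the read-out, with CellTiter-Fluor fluorescence as the cytotoxicity counter-screen.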

For assay [18], the system named is thyroid hormone receptor (rat, GH3 cells). The assay is described as follows: qHTS assay to identify small molecule agonists of the thyroid receptor (TR) signaling pathway (AID 743066; calls by dose curve).
In assay [19] the target is Androgen receptor (Homo sapiens) (UniProt P10275). The assay is described as follows: qHTS assay to identify small molecule agonists of the androgen receptor (AR) signaling pathway (AID 743036; active = well fitted activation curve with a large enough effect in the signal ratio in the repeat runs, with a control signal flat, not every such curve was filed as active; inconclusive = weak or mixed curves, or effect the other way; inactive = no such curve, though single readings can be large or run the other way; the % refers to the signal ratio). Summed up: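 Quantitative HTS of the Tox21 10K library in HEK293 cells bearing a stably integrated UAS-controlled beta-lactamase reporter. Compound exposure lasted 16 h at 37C. Reporter activity was detected by FRET substrate fluorescence after 2 h at room temperature.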

Structures are written as SMILES. Active and inactive are the calls of the source. Unless noted, calls follow the shape of the dose curve; as a rule, active = well fitted curve in the direction sought with a large enough effect in the repeat runs; inconclusive = weak or mixed curves; inactive = no such curve, though single readings can be large; an effect the other way counts as inactive or inconclusive.

Aromatase (Homo sapiens), sequence (P11511 whole entry, looked up): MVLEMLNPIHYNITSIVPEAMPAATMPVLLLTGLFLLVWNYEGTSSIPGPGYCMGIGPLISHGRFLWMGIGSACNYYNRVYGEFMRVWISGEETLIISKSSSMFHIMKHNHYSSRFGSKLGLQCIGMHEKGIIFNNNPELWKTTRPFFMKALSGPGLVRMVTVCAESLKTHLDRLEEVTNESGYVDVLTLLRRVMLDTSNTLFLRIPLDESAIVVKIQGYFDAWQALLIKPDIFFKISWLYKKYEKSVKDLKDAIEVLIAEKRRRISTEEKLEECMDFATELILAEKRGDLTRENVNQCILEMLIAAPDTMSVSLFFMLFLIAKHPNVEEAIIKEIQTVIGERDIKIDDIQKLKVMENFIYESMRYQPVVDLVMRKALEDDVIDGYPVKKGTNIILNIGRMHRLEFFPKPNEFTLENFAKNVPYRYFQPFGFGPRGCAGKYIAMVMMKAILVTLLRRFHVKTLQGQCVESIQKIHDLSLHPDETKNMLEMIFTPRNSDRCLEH
Estrogen receptor (Homo sapiens), sequence (P03372 whole entry, looked up): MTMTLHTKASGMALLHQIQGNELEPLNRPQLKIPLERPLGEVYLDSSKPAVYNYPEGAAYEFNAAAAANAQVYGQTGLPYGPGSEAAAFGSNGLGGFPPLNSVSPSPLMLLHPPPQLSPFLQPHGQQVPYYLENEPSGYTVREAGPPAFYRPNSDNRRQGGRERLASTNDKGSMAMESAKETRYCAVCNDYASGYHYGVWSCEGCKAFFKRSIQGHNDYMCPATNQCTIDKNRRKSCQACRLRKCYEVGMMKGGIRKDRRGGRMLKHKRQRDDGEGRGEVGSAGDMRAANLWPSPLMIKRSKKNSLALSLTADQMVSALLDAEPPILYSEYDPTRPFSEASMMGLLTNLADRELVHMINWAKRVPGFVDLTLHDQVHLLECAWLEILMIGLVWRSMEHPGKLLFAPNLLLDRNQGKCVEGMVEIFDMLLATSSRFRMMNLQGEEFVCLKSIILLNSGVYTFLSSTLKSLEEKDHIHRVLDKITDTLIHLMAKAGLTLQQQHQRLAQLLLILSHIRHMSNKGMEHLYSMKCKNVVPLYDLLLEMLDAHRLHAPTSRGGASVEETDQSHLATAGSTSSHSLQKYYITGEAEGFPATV
Androgen receptor (Homo sapiens), sequence (P10275 whole entry, looked up): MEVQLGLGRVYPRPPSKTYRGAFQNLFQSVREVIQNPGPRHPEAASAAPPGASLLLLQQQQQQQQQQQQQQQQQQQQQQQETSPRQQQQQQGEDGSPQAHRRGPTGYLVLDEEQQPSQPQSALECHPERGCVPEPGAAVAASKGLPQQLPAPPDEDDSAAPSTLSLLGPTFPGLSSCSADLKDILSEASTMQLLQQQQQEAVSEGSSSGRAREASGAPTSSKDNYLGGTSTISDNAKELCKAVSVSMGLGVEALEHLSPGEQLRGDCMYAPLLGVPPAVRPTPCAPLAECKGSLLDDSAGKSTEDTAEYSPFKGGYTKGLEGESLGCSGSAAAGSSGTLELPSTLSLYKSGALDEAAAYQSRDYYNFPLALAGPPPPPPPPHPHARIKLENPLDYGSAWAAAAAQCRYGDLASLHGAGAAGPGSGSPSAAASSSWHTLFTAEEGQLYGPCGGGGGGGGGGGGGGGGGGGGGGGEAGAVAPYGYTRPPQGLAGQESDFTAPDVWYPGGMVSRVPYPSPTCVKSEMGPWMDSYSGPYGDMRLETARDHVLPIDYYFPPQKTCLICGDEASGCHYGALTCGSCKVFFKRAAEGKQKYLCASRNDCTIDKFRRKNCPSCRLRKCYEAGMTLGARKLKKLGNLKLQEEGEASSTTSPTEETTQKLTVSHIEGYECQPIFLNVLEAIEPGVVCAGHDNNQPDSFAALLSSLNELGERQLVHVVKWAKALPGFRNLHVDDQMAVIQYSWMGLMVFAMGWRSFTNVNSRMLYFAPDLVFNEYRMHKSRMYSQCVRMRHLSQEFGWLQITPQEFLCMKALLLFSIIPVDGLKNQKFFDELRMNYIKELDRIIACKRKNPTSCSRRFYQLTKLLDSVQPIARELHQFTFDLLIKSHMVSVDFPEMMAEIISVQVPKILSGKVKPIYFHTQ

Turning to `CC(C)(OO)c1ccccc1`, the figures for the Potency in [1], in assay [2] and in [3] were 30.6 µM (active), 27.3 µM (active) and 17.2 µM (active), respectively. Besides, the Potency result in assay [4], in assay [5], in assay [6], in assay [7], in assay [8] and in assay [9] was “inactive” throughout. Further, the Potency result (in [10]; in assay [11]; in the assay with Aromatase (Homo sapiens)) was “inactive” in each case.

As to `II`, the Potency entry in assay [12], in [4], in [13], in assay [14], in assay [15] and in assay [16] was “inactive” each time. The Potency entry in assay [17], in [18], in [6], in [7], in assay [8] and in assay [9] was “inactive” throughout. Also, the Potency result in assay [10] and in assay [11] was “inactive” throughout.

Regarding `OC(c1ccc(Cl)cc1)(c1ccc(Cl)cc1)c1cccnc1`, the Potency in assay [1] is 9.69 µM (active); in assay [2], 8.63 µM (active); in assay [3], 8.63 µM (active); in assay [4], 54.9 µM (active); in assay [13], 34.7 µM (active); in assay [15] it was 61.1 µM (active). The Potency in assay [17] was 54.5 µM (active). Moreover, the call in assay [19] was inactive. Besides, the Potency result in assay [14], in assay [5], in assay [18], in assay [7], in [8] and in [10] was “inactive” throughout. Further, in [11], the Potency entry was “inactive”.

Regarding `CO/C=C(/C(=O)OC)c1ccccc1COc1cccc(C(F)(F)F)n1`, the Potency in assay [1] is 0.0769 µM (active); in assay [2], 0.0769 µM (active); in assay [3] it was 0.0485 µM (active); in assay [17], 0.432 µM (active); in assay [8] it was 1.38 µM [inconclusive] (active); in assay [10], 2.17 µM (active). In addition, in the assay with Aromatase (Homo sapiens), the Potency was 68.5 µM (active). Besides, the Potency entry in assay [5], in assay [16] and in assay [18] was “inactive” each time.

Take `O=C1c2ccccc2C(=O)C1C(=O)C(c1ccccc1)c1ccccc1`: the Potency entry in assay [12], in assay [5], in assay [16], in [17], in [18] and in assay [7] was “inactive” throughout. The Potency result (in assay [11]; in the assay with Aromatase (Homo sapiens)) was “inactive” throughout.

Regarding `IC(I)=C(I)I`, the Potency is 0.611 µM (active) in assay [1]; 1.22 µM (active) in assay [2]; 1.22 µM (active) in assay [3]; 12.3 µM (active) in assay [4]; 19.3 µM (active) in [15]; 9.69 µM (active) in [10]. Further, in the assay with Aromatase (Homo sapiens), the Potency is 6.86 µM (active). For the same compound, the compound was classed as inactive in [19]. Also, the Potency entry in assay [14], in [18], in assay [7], in [8] and in assay [11] was “inactive” in each case.

Turning to `CCCCCC[N+](=O)[O-]`, the Potency result in assay [12], in assay [13], in assay [5], in assay [15], in assay [17] and in [18] was “inactive” throughout. Moreover, the Potency entry (in [7]; in assay [11]; with Aromatase (Homo sapiens)) was “inactive” in each case. Further, the compound was classed as inactive in assay [19].

As for `O=C1NCN(c2ccccc2)C12CCN(CCCOc1ccc(F)cc1)CC2`, the Potency in assay [1] was 10.6 µM (active); in assay [2] it was 13.3 µM (active); in assay [3], 16.8 µM (active); in assay [17], 16.8 µM (active); in [6], 10.7 µM [inconclusive] (active); with Aromatase (Homo sapiens), 16.8 µM (active). Further, the Potency entry in assay [4], in [7] and in assay [8] was “inactive” throughout.

In the case of `C[N+](C)(C)CCCl`, the Potency entry in [1], in assay [2], in [3], in assay [4], in assay [13] and in assay [14] was “inactive” each time. Besides, the Potency result in [15], in [16], in [18], in [6], in assay [7] and in assay [9] was “inactive” each time. Also, the Potency result (in [10]; in assay [11]; with Aromatase (Homo sapiens)) was “inactive” throughout.

With `O=C1C(=O)c2cccc3cccc1c23`, the Potency was 2.73 µM (active) in assay [1], 1.72 µM (active) in assay [2] and 2.43 µM (active) in [3]. Moreover, the Potency entry in [5], in assay [18], in assay [6], in assay [8], in assay [9] and in assay [10] was “inactive” throughout. Further, in the assay with Aromatase (Homo sapiens), the Potency result is “inactive”.

As to `CCCCC(O)(Cn1cncn1)c1ccc(Cl)cc1Cl` (stereo not drawn), the Potency in assay [1] was 15.3 µM (active); in [2], 13.7 µM (active); in assay [3], 13.7 µM (active); in [4], 48.9 µM (active); in [13] it was 17.4 µM (active); in [17], 61.1 µM (active). Moreover, the results for the Potency (in [10]; with Aromatase (Homo sapiens)) were 54.4 µM (active) and 48.5 µM (active), respectively. Besides, in [19], the result was inactive. Also, the Potency result in assay [14], in assay [5], in assay [7] and in assay [8] was “inactive” throughout.

Turning to `C=CC[C@]1(O)CC[C@H]2[C@@H]3CCC4=CC(=O)CCC4=C3C=C[C@@]21C`, the Potency was 9.44 µM (active) in assay [1]; 16.8 µM (active) in assay [2]; 10.6 µM (active) in assay [3]; 10.6 µM (active) in assay [17]; 1.69 µM [inconclusive] (active) in assay [8]; 1.33 µM (active) in assay [9]. Further, in [10], the Potency was 29.8 µM (active). In addition, the Potency entry in assay [4], in assay [16], in [18] and in assay [11] was “inactive” in each case.

With `CN1C(=O)C(O)N=C(c2ccccc2)c2cc(Cl)ccc21` (stereo not drawn), the Potency entry in assay [12], in [4], in assay [5], in assay [6], in assay [7] and in assay [8] was “inactive” throughout. For the same compound, the Potency entry (in [11]; with Aromatase (Homo sapiens)) was “inactive” throughout.
